Screens (PubChem)
FUS suppressor: rescues growth of FUS-expressing yeast; S. cerevisiae FUS-expressing, growth rescue, OD600, 24 h; Potency, µM (series often up to 76.6 µM), usual class: activators; 0.24% of 390,000 active; AID 1347120;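 also: potency is read from the fitted curve at half-maximal effect; plate controls were DMSO vehicle for no effect and reference control for full effect; nearly all actives have a fitted effect of over 55% in size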
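Read-out: OD at 600 nm after 24hr at 30C, reporting rescue of FUS-induced yeast toxicity. Cells at OD 0.005 in galactose (2%) minimal medium; compounds tested in a dilution series; CP55940 titration from 92uM final as control.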
Mm-Cpn inhibitor: inhibitors of Methanococcus maripaludis chaperonin TRiC (MmCpn). Potency, µM (highest dose often 76.9 µM), inactives show top-dose activity, negative = inhibition, actives largely listed as inhibitors. 0.031% of 330,000 active. purified Mm-Cpn ATPase, ADP Transcreener TR-FRET; also: potency is read from the fitted curve at half-maximal effect; % is scaled to controls: 0 for no effect and ±100 for the full control effect; nearly all actives have a fitted effect of over 80% in size
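Quantitative HTS used 25 nM Mm-CPN and 10 uM ATP in magnesium/KCl Tris buffer, pH 7.4, with 1 mM DTT. Hydrolysis ran 30 min at 37°C; ADP was read by HTRF.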
Abeta yeast res: A-beta toxicity reversal in yeast | yeast expressing A-beta42, growth rescue, OD600, 48 h; response scale: 0% DMSO, 100% iron-clioquinol control | Potency, µM (titrated, usually from 46.1 µM), hits mostly activators | 0.063% of 410,000 active; also: potency is read from the fitted curve at half-maximal effect; nearly all actives have a fitted effect of over 55% in size
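Growth rescue measured by 600 nm absorbance after 48 h yeast culture at 30 C with compound. Values normalized between DMSO and an equimolar ferric chloride plus clioquinol control.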
aSyn yeast inh: inhibitors of alpha-synuclein toxicity in yeast. Yeast expressing alpha-synuclein, growth rescue, BacTiter-Glo, 24 h. Potency, µM (titrated, usually from 46.1 µM), for inactives: at the top dose growth rescue (activation), hits mostly activators. 0.14% of 370,000 active. AID 652106; also: potency is read from the fitted curve at half-maximal effect; % of control where 0% means no effect; nearly all actives have a fitted effect of over 65% in size
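Screening used galactose-induced yeast with toxic alpha-synuclein levels, exposed to compound for 24 hr at 30 deg C. Cell growth, read with BacTiter-Glo luminescence, gave the measured signal.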
CCT modulator: modulators of cytosolic chaperonin (CCT/TRiC) activity. purified chaperonin ATPase assay, HTRF ADP detection, 30 min. activity change, % (no concentration beside the values), hits read low. 0.3% of 360,000 active; in the data active = activity change below about -30%; also: % is scaled to controls: 0 for no effect and ±100 for the full control effect
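Enzyme 40 or 20 nM (batch-dependent) in Tris pH 7.4/KCl/MgCl2/DTT; cpd 76 uM single point; ATP 10 uM; 30 min 37 °C; Transcreener ADP HTRF detection, 30 min RT; ratio 665/615.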
TDP-43 yeast inh: TDP-43 toxicity inhibition in yeast | TDP-43 expressing yeast growth rescue, BacTiter-Glo, 24 h | Potency, µM (highest dose often 46.1 µM), without a hit: at the top dose growth rescue (activation), most hits filed as activators | 1.8% of 410,000 active; also: potency is read from the fitted curve at half-maximal effect; % of control where 0% means no effect; nearly all actives have a fitted effect of over 50% in size
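Yeast expressing TDP-43 (pregrown in raffinose, seeded at OD600=0.02 in galactose medium) exposed to compounds 24 hr at 30 deg C. Growth read by BacTiter-Glo luminescence; rescue of toxicity appears as increased signal.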
The depositor's hits bear a star; i = inactive; u = inconclusive; x = not tested or not shown; [ ] = remark or other dose. Compounds with a hit are over-represented: about 2.3% of the library has one in this group of screens. Unless noted, calls follow the shape of the dose curve; as a rule, active = well fitted curve in the direction sought with a large enough effect; inconclusive = small, poorly fitted or top-dose-only effect, or another doubt; inactive = no such curve, though single readings can be large; an effect the other way counts as inactive or inconclusive.

SMILES | FUS suppressor | Mm-Cpn inhibitor | Abeta yeast res | aSyn yeast inh | CCT modulator | TDP-43 yeast inh
Cc1cc(-c2n[nH]c(=S)n2N=Cc2c3ccccc3cc3ccccc23)n[nH]1 | i | x | x | x | x | x
Cc1ccccc1C(=O)Nc1ccccc1C(=O)NCc1ccccc1 | i | 1.1% | i | -14.4% | -0.6 | 11.2µM*
C[C@H]1O[C@H](O[C@H]2[C@H](O[C@@H]3CC[C@@]4(C)C(CC[C@]5(C)C4CC=C4[C@@H]6CC(C)(C)CC[C@]6(C(=O)O[C@@H]6O[C@H](CO)[C@@H](O)[C@H](O)[C@H]6O)CC[C@]45C)C3(C)C)O[C@H](C(=O)O)[C@@H](O)[C@@H]2O)[C@@H](O)[C@@H](O)[C@@H]1O (some centres not stated) | u | 1.7% | i | 2.3% | -0.8 | 1.3%
Oc1ccc(CNc2cccc(F)c2F)c2cccnc12 | x | 0.5% | x | x | x | x
O=C(COc1ccccc1Cl)NC(=S)Nc1ccccc1N1CCCC1 | i | -6.9% | u | 6.2% | -1.5 | 15.8µM*
CCOC(=O)C(=CNNc1cccc(Cl)c1)C(=O)OCC | i | 2.1% | i | 27.4% | 2.2 | 11.2µM*
CCc1ccc(Nc2ncnc3sc4c(c23)CCCC4)cc1 | i | x | i | 0.4% | x | 20µM*
COc1ccc(S(=O)(=O)Nc2noc3ccccc23)cc1 | i | 1.9% | i | -4.4% | 1.8 | 11.2µM*
O=C(OCc1ccccc1Cl)c1cc([N+](=O)[O-])ccc1N1CCOCC1 | i | x | i | 19.1% | -0.2 | 20µM*
CCCCN(CC)C(=O)CSc1c2c(nc3ccc(Cl)cc13)CCCC2 | i | x | i | x | x | 22.4µM*
Cc1ccc(N=Nc2ccc(O)c3ncccc23)cc1 | i | 1.8% | u | u | -2.5 | 19.2%
CNC(=S)N/N=C1\CC(c2ccccc2)Oc2ccccc21 (configuration not stated) | i | -7.9% | i | -0.5% | 1.9 | 22.4µM*
CCCN1C(=O)c2ccccc2NC1c1ccc(OC)c(COc2cccc(OC)c2)c1 (configuration not stated) | x | x | x | 2.1% | x | x
N#CC1CCN(c2nc(-c3ccc(Br)cc3)cs2)CC1 | i | x | x | x | x | x
COCCn1c(SCc2ccc(F)cc2)nc2ccccc2c1=O | i | -4.4% | i | 8.9% | -1.6 | 17.8µM*
CCCCn1c(SCc2nc3ccccc3s2)nc2cc(S(N)(=O)=O)ccc21 | 22.4µM* | -4.2% | i | -4.2% | -1.1 | -24.3%
O=C(CNC(=O)C1CCCCC1)OCc1ccccc1 | x | x | x | 3.1% | x | x
CCN(CC)C(=O)CSc1nnc(-c2ccc(C(C)(C)C)cc2)n1Cc1ccco1 | i | x | x | x | x | x
COc1ccc(C=NN=C2c3ccccc3-c3ccccc32)cc1O | x | x | i | 1.4% | 1.6 | 17.8µM*
Nc1nc(=S)c2snnc2[nH]1 | x | x | x | 0.5% | x | x
NS(=O)(=O)c1ccc(NC(=O)c2ccc(CSc3ccccc3)o2)cc1 | i | 1.3% | i | 2.5% | -0.8 | -11.2%
CSc1nnc2ccc(-c3ccccn3)nn12 | i | 1.3% | i | -5.1% | -0.7 | 17.2%
CC(C)Sc1nc2c(cnn2-c2ccc(F)cc2)c(=O)[nH]1 | i | -2.3% | i | -0.1% | -3.4 | 10.5%
S=C(NN=Cc1ccccn1)N(Cc1ccccn1)Cc1ccccn1 | x | x | u | u | -42.8* | u
Cc1ccc(CSc2nncn3c2cc2sccc23)cc1 | i | x | i | x | x | 18.5%
SMILES | FUS suppressor | Mm-Cpn inhibitor | Abeta yeast res | aSyn yeast inh | CCT modulator | TDP-43 yeast inh
CC1CCN(C(=O)CCNS(=O)(=O)c2ccc(Br)cc2)CC1 | i | 6.5% | i | 3.55µM* | -1.7 | -11.3%
N#Cc1cc(N)ccc1Sc1ccccc1 | i | -0.9% | i | 12.5% | 0.5 | 11.2µM*
CCCn1ccc2c(OCC(=O)Nc3ccc(F)cc3F)cccc2c1=O | i | x | i | x | x | 22.4µM*
CS(=O)c1ccccc1-c1nc(-c2ccc(Cl)cc2)no1 (configuration not stated) | i | -5.2% | i | 0.3% | -1.2 | 7.7%[9.22 µM]
COc1ccccc1N1CCN(C(=O)COc2cccc3ccccc23)CC1 | u | -2.9% | i | u | -1.1 | 35.5µM*
Cc1ccc(CCNC(=O)CSCc2nc(-c3ccc(C)cc3)oc2C)cc1 | i | x | i | x | x | 25.1µM*
Cc1ccc(-c2nnc(Nc3ccc(O)cc3)c3ccccc23)cc1S(=O)(=O)N1CCCCC1 | i | x | i | x | x | 15.0%
Cc1ccc(O)c(NC(=O)C2CC(c3c(F)cccc3Cl)=NO2)c1 (configuration not stated) | i | 0.5% | i | x | 0.4 | 3.55µM*
COC(=O)C1=C(C)N(Cc2ccccc2)C(=S)N[C@H]1c1ccccc1 | i | -11.1% | i | 20.9% | 0.2 | 12.6µM*
C/C(=N\NC(=S)NCc1ccccc1)c1ccc(Br)cc1 | i | 2.4% | u | 21.3% | 0.8 | u
CCCCNC(=O)C1C(c2ccccc2)=Nc2ccccc2N1C(=O)c1ccc(C(F)(F)F)cc1 (configuration not stated) | u | x | i | -18.6% | x | 9.0%
CCOC(=O)c1noc2nc(C)n(Cc3ccc([N+](=O)[O-])cc3)c(=O)c12 | i | x | i | x | x | 15.6%
O=CNc1cc(-c2cccc(F)c2)cn2c(-c3ccc(F)c(Cl)c3)cnc12 | i | x | i | -5.8% | -2.5 | 15.8µM*
O=C(CSc1nnnn1C1CCCCC1)Nc1nc2c(s1)CCCC2 | i | x | i | u | 0.5 | 12.6µM*
CC(C)(C)c1ccc(S(=O)(=O)N2CCN(c3nc(-c4ccccc4)nc4ccccc34)CC2)cc1 | x | x | x | 0.6% | x | x
O=C(COC(=O)/C=C/c1ccc(Cl)c(Cl)c1)NC1CC1 | x | -0.3% | i | 24.0% | -1.5 | 10µM*
O=S(=O)(NCc1csc(-c2cccs2)n1)c1ccc(Cl)cc1 | i | -19.1% | i | 14.6% | 0.5 | u
